# RE007 growth inh = qHTS Assay for Inhibitors of the HIV-1 protein Vpr | S. pombe RE007 Vpr strain, BacTiter-Glo ATP luminescence, 24 h | Potency, µM (titrated, usually from 92.2 µM), for the others: at the top dose activity change, negative = less growth, usual class: inhibitors | hit rate 0.21% among 360,000 | AID 651644, 2012; active = well fitted falling curve with a large enough effect; inconclusive = small, poorly fitted or top-dose-only effect; inactive = no such curve, though single readings can be large or run the other way; also: % is scaled to controls: 0 for no effect and ±100 for the full control effect; nearly all actives have a fitted effect of over 50% in size
#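 Fission yeast strain RE007, carrying one chromosomally integrated HIV-1 vpr copy, was seeded at OD 0.01 in PMG+AL medium with 23 nL pinned compound. After 24 h at 30 °C and 99% humidity, viability was read by BacTiter-Glo luminescence.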
# Pf growth 48h = Primary qHTS for delayed death inhibitors of the malarial parasite plastid, 48 hour incubation; hit rate 5.9% among 310,000; Potency, µM (series often up to 28.7 µM), for the others: at the top dose activity change, negative = inhibition, actives largely listed as inhibitors; AID 504832, 2011; P. falciparum luciferase growth in erythrocytes, 48 h; also: % is scaled to controls: 0 for no effect and ±100 for the full control effect
#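 Growth was read as firefly luciferase luminescence after a 48 h, 37 C, 5% CO2 exposure of compounds to reporter-bearing P. falciparum cultures (0.1% parasitemia, 2% hematocrit final) in Albumax-supplemented RPMI 1640.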
# NS1 inh = qHTS Assay for Inhibitors of Influenza NS1 Protein Function. hit rate 0.4% among 270,000. Potency, µM (top dose mostly 46.1 µM), inactives show at the top dose activity, positive = more growth; calls by dose curve; also: actives are rising curves; nearly all actives have a fitted effect of over 50% in size
#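 In this qHTS, NS1 from influenza A is expressed in budding yeast, where it slows growth. Cells are switched from glucose to 2% galactose medium (pH 6.0, -URA), treated with compound, and growth recovery is read at OD600.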
# Pf growth 96h = Primary qHTS for delayed death inhibitors of the malarial parasite plastid, 96 hour incubation; P. falciparum luciferase reporter growth, 96 h; Potency, µM (titrated, usually from 28.7 µM), inactives show top-dose activity change, negative = inhibition, usual class: inhibitors; hit rate 6.9% among 320,000; also: % is scaled to controls: 0 for no effect and ±100 for the full control effect
#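 Erythrocytes infected with luciferase-expressing P. falciparum were dispensed at 2% hematocrit and 0.05% parasitemia (final), then incubated with compounds 96 hours at 37 C in 5% CO2. Luminescence after detection reagent addition reported growth.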
# SARS PLP yeast = qHTS of Yeast-based Assay for SARS-CoV PLP | S. cerevisiae expressing SARS-CoV PLpro, growth rescue | Potency, µM (top dose mostly 32.9 µM), without a hit: at the highest dose activity, positive = growth rescue, hits mostly activators | hit rate 0.19% among 330,000; calls by dose curve; also: 0% is about no effect; nearly all actives have a fitted effect of over 55% in size
# * hit, by the source's call; ? = inconclusive; . = no result shown; [ ] = dose if it differs, or a comment. Rows were chosen to be rich in hits. Some 9.5% of all compounds tested hit in one or more screens of this group. Unless noted, calls follow the shape of the dose curve; as a rule, active = well fitted inhibition curve with a large enough effect; inconclusive = small, poorly fitted or top-dose-only effect, or another doubt; inactive = no such curve, though single readings can be large or run the other way. Potency is read from the fitted curve at half-maximal effect.
SMILES,RE007 growth inh,Pf growth 48h,NS1 inh,Pf growth 96h,SARS PLP yeast
COc1ccc(CN(C)CC(O)COc2ccc(C(=O)c3ccccc3)cc2)c(OC)c1OC (configuration not stated),-3%,?,-9%,?,4%
CCC(CO)N=CC1=C(O)CC(c2ccccc2)CC1=O (configuration not stated),5%,14%,19%,46%,-1%
O=S(=O)(c1cccc2nsnc12)N1CCCCC1,-7%,11%,18%,8.3µM*,4%
Clc1cccc(-c2nc3c4ccccc4ccn3c2Cc2ccsc2)c1,8%,.,.,.,.
CC(C)c1cccc(C(C)C)c1NC(=O)OC1CCCCC1,11%[18.4 µM],.,.,.,.
CC(C)(C)OC(=O)N1CSC[C@H]1C(=O)NC[C@H](CC(=O)O)c1ccc(Cl)cc1,20%,1%,7%,18%,3%
CCOC(=O)N1CCN(C2CC(=O)N(c3ccc(Cl)c(Cl)c3)C2=O)CC1 (configuration not stated),11µM*,14%,-23%,84%,-96%
O=C(c1cc(-c2ccccc2)nc2ccccc12)N1CCN(c2ccccc2O)CC1,-7%,15µM*,-42%,9.3µM*,-16%
Cc1sc2nc(SCc3nc(-c4cccs4)no3)n(-c3ccccc3)c(=O)c2c1C,-7%,?,?,?,-12%
NS(=O)(=O)c1cc2c(cc1Cl)N[C@@H](CC1CCCC1)NS2(=O)=O,.,3%[12.8 µM],.,5%[12.8 µM],.
Cc1ccccc1Cn1ccc(=NCc2ccccc2)cc1,-16%,0.74µM*,-2%,0.33µM*,6%
CCOc1cc(/C=N\NC(=O)CN2CCOCC2)ccc1OCc1ccc(F)cc1,-20%,9.3µM*,-11%,12µM*,-20%
CCc1ccccc1N(CC(=O)NC(C)c1ccccc1)S(C)(=O)=O (configuration not stated),13%,-9%,6%,-3%,-2%
CN(C)c1ccc(N2C(=O)CSC2=S)cc1,.,8%,22%,5.2µM*,0%
O=C(CCl)Nc1c2c(nn1-c1ccccc1)CSC2,0%,4.1µM*,-28%,2.9µM*,-3%
Cc1cc(C)n(CCC(=O)Nc2ccc3c(c2)OCCO3)n1,10%,61%,4%,0%,18%
O=C1NC[C@H](CCCCN2C[C@H](Cc3ccccc3)N(CCc3ccccc3)C(=O)C2=O)N(CCC2CCCCC2)C1=O,2%,.,.,.,.
CSc1ccccc1C(=O)N(C)C(c1ccccc1)c1ccccc1,-4%,?,-34%,10µM*,-8%
Cc1cccc(NC(=O)c2cnc3scc(C)n3c2=O)c1,-16%,89%,-12%,128%,-6%
OCCCN1CCN(CCCOc2ccccc2-c2ccccc2)CC1,-1%,?,11%,10µM*,2%
COc1ccc(NC(=O)Cn2nnc(-c3ccccc3NS(=O)(=O)c3ccc(OC)cc3)n2)cc1,-10%,?,-9%,7%,22%
NC(N)=N/N=C(\c1ccc(Cl)cc1)C1CC1,.,.,-9%,.,.
COc1ccc(NC(=O)Cn2nnc(-c3ccccc3NC(=O)c3cccs3)n2)cc1,-1%,1.9µM*,-3%,?,4%
Cc1ncc(CO)c(/C=N/NC(=O)c2cc3c(s2)CCCC3)c1O,-7%,?,5%,?,15%
COc1nnc(OC)c2ccccc12,-13%,-6%,-2%,0.47µM*,1%
SMILES,RE007 growth inh,Pf growth 48h,NS1 inh,Pf growth 96h,SARS PLP yeast
O=C(c1cc(-c2ccccc2)nc2ccccc12)N1CCN(c2ccccn2)CC1,-1%,0%,-55%,1%,-9%
CCn1nc(-c2ccccc2)nc2c(=O)n(C)c(=O)nc1-2,25µM*,82%,-67%,-16%,-97%
COc1ccc(S(=O)(=O)N2CCN(CC(=O)c3[nH]c(C)c(C(C)=O)c3C)CC2)cc1OC,22%,?,.,?,-2%
COc1cccc(OC)c1OCCOc1ccc(C(=O)c2ccccc2)cc1,-6%,3%,-14%,0.37µM*,5%
CCOC(=O)c1cc(NC(=O)Cc2ccc(S(=O)(=O)N3CCOCC3)s2)cc(C(=O)OCC)c1,-12%,10µM*,.,5.2µM*,-10%
O=C(Nc1nc2n(n1)C(c1ccccc1)C=C(c1ccccc1)N2)c1ccco1 (configuration not stated),-5%,8.3µM*,17%,?,7%
CCOC(=O)C1CCN(S(=O)(=O)c2cc(Br)cc3c2N(C(C)=O)C(C)C3)CC1 (configuration not stated),7%,8.3µM*,-16%,?,-6%
O=C(Nc1nc2nc(-c3ccccc3)cc(-c3ccccc3)n2n1)c1ccco1,8%,2.9µM*,-57%,.,0%
COc1cc2nc(C3CCC3)nc(N3CCN(c4ccccc4OC)CC3)c2cc1OC,34%,13µM*,-29%,?,29%
COc1ccc(-c2nnc(SCC(=O)N3CCOCC3)o2)cc1,12%,141%,-5%,.,8%
COc1ccc(/C=C/C(=O)NC2CCN(Cc3ccccc3)CC2)cc1OC,2%,?,-15%,?,0%
NC(=O)NC1NC(=O)NC1=O (configuration not stated),8%,-2%,5%,?,0%
CCOC(=O)NCCc1c(C)nc2c(c(C)nn2C(C)(C)C)c1C,-2%,.,-57%,0.17µM*,2%
CN1CCN(c2nc(-c3ccncc3)nc3ccccc23)CC1,-3%,9.3µM*,-25%,.,5%
CC(C)n1c(NCc2cc(Cl)ccc2O)nc2ccccc21,1%,.,-33%,26%,13%
CCC(=Cc1ccccc1O)c1ccncc1,-5%,.,.,.,.
C=CCOc1ccccc1CNCc1ccc(F)cc1,-18%,-13%,-8%,2.3µM*,0%
O=C(Nc1cccc(S(=O)(=O)N2CCCCC2)c1)c1c2c(nc3ccccc13)CCN(Cc1ccccc1)C2,11%,2.9µM*,15%,2.6µM*,-2%
O=C(Cc1ccsc1)N1CCN(S(=O)(=O)c2ccccc2F)CC1,2%,39%,.,-4%,-3%
